The structures appear in SMILES notation. The whole screen tested about 50,000 compounds, of which about 800 (1.6%) showed an effect of 50% or more. The entries come from a sample that favours strong results as a whole.

Sequence of Bcl-2-like protein 10 (Homo sapiens) (Q9HD36 whole entry, looked up): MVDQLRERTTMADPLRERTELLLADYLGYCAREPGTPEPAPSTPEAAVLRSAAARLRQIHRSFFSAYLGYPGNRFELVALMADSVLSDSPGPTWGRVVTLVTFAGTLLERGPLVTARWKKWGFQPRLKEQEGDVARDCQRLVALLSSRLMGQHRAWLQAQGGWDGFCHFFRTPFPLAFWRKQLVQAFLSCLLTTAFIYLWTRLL

The assay has as its target Bcl-2-like protein 10 (Homo sapiens) (UniProt Q9HD36). In words: Phenotype converters, Bcl-B/TR3 peptide binding displacement, primary biochemical FP (AID 1240).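 Also: 0% = Bcl-B with tracer peptide and DMSO and 100% = tracer peptide lacking Bcl-B.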 To be noted: GST-Bcl-B / FITC-TR3 peptide fluorescence polarization; stronger effect = higher value; compound at 3.75 mg/L.
For the compound `COc1ccccc1OCCOc1ccc(/C=C2/SC(=S)N(C)C2=O)cc1`, the displacement was 3.9%.

On to `CCCCCC(=O)N1c2ccccc2NC2=C(C(=O)CC(c3ccc(OC)cc3)C2)C1c1ccco1` (configuration not stated), for which the displacement was -3.9%.

`COC(=O)C1=C(C)N(c2ccc(C)cc2)C(=O)/C1=C\c1ccc2c(c1)OCO2`: the displacement amounted to 107%.

Turning to `O=C(Nc1cccc(Oc2ccc3c(c2)C(=O)N(c2ccccc2)C3=O)c1)c1cccc([N+](=O)[O-])c1`, the displacement is 12.7%.

Take `COC(=O)c1ccc(C(=O)OC)c(NC(=O)COc2ccc(Cl)cc2C)c1`: the displacement is 5.4%.

As to `c1ccc(-c2nc(N3CCOCC3)nc3ccccc23)cc1`, the displacement is -1.9%.

Consider `CC(=O)NC1=NC(=O)/C(=C\c2ccccc2F)S1`, for which the displacement is 107%.

Regarding `O=C(Oc1cccc(/C=C2/SC(=S)N(c3ccccc3)C2=O)c1)c1ccco1`, the displacement is -17.2%.

As to `CCOC(=O)C1=C(C)N=c2s/c(=C\c3ccc(OC)c(O)c3)c(=O)n2C1c1ccc(Cl)cc1` (configuration not stated), the displacement was -5.3%.

With `COc1ccc(C=C2C(=O)N(C)C(=O)N(C)C2=O)cc1O`, the displacement is -7.9%.

As for `CCSc1nc2ccccc2n1Cc1ccc(OC)c([N+](=O)[O-])c1`, the displacement amounted to 10.5%.

In the case of `O=C(N/N=C/c1ccco1)c1ccc(C(=O)N/N=C/c2ccco2)cc1`, the displacement was 27.6%.

Turning to `CN(C)c1ccc(/C=C/C=C2/SC(N)=NC2=O)cc1`, the displacement turned out to be -17.2%.

`O=C(O)CCCN1C(=O)/C(=C\c2cccc(O)c2)SC1=S`: the displacement is 0.6%.

For the compound `COc1cc(OC)c([N+](=O)[O-])cc1/C=C1\C=C(c2ccc(Br)cc2)OC1=O`, the displacement is 49.1%.

`C=CCOc1ccc(/C=C2\SC(=S)N(c3ccc(OC)cc3)C2=O)cc1OC`: the displacement is 6.7%.

With `CCOc1cc(/C=C2\C=C(c3ccc(C)cc3)OC2=O)ccc1OC(C)=O`, the displacement came out at 111%.

As to `COc1cc(/C=C2/SC(=S)N(CC(=O)N3CCOCC3)C2=O)cc(OC)c1OC`, the displacement was 13.2%.

For the compound `COc1ccc(-n2c(O)c(C=NCc3ccc(F)cc3)c(=O)[nH]c2=O)cc1`, the displacement was 12.4%.

Take `COc1ccc(CSc2nc3ccccc3n2C)cc1F`: the displacement was -9.9%.

`Cc1ccc(N2C(=O)NC(=O)/C(=C/c3ccc(-c4ccc(F)cc4)o3)C2=O)cc1`: the displacement was 40.5%.

As to `Cc1[nH]c2ccccc2c1/C=C(/C#N)C(=O)Nc1cccc(Br)c1`, the displacement came to -17.5%.

Take `O=C(/C=C/c1ccc(-c2ccccc2Cl)o1)c1ccc(F)cc1`: the displacement was found to be 6.5%.

Turning to `CSc1nc2sc3c(c2c(=O)[nH]1)CCCC3`, the displacement stood at 6.2%.

As for `COc1ccc(C(C)N(C)CCC(c2ccccc2)c2ccccc2)cc1OC` (configuration not stated), the displacement came out at 5.7%.

For `CCOc1ccc(C(=O)Nc2ccc(-c3nc4ccc(C)cc4o3)cc2)cc1Cl`, the displacement turned out to be 104%.

For `Cc1ccc(-c2cc3nc4c(c(=O)n3[nH]2)SCC4)cc1`, the displacement was -4.6%.

With `COc1ccc(-n2nc3ccc(NC(=O)COc4ccccc4Cl)cc3n2)cc1`, the displacement was found to be 19.9%.

With `O=c1c2c(nc3cc(-c4ccc(Cl)cc4)[nH]n13)CCS2`, the displacement was found to be 115%.

Regarding `COc1ccc(N2C(=O)Cn3c2nc2c3c(=O)n(C)c(=O)n2C)cc1`, the displacement turned out to be 61.6%.

Regarding `COc1ccc(-c2cc(-c3ccc(Br)cc3)nc(N)c2C#N)cc1`, the displacement is 70.6%.

With `O=C1N=C(N=Nc2c(O)[nH]c3ccccc23)S/C1=C/c1ccc(Br)cc1`, the displacement is 8.9%.

Regarding `Cc1cccc(NC(=O)C2C(C(=O)O)C3C=CC2C32CC2)c1` (configuration not stated), the displacement is -1.1%.

Turning to `COc1ccc(/C=C2\N=C(c3cccc(OC)c3)OC2=O)cc1`, the displacement was -1.7%.

For the compound `COCCNC(=O)c1nn2c(C(F)(F)F)cc(-c3ccc(OC)cc3)nc2c1Cl`, the displacement is -2.4%.

With `Nc1c(C(=O)C2CC2)sc2nc(-c3cccs3)cc(C(F)(F)F)c12`, the displacement is 52.1%.

On to `O=c1/c(=C/c2cccs2)sc2nc3ccccc3n12`, for which the displacement is 7.2%.

Consider `COc1ccccc1/C=C1/SC(=O)N(CNc2cccc(Cl)c2)C1=O`, for which the displacement is 9.1%.

`COc1ccc(N=C2NC(=O)/C(=C/c3ccc(Cl)cc3)S2)cc1`: the displacement amounted to 10.7%.

Consider `Cc1nc(-c2ccccc2)nc2[nH]c(-c3ccccc3)cc(=O)c12`, for which the displacement came out at 69.8%.

With `N#C/C(=C\c1cccc(F)c1)c1nc(-c2ccc([N+](=O)[O-])cc2)cs1`, the displacement was 8.5%.

In the case of `CCN1C(=O)/C(=C\c2ccc(O)c(OC)c2)SC1=S`, the displacement was -3.9%.

As to `CC(=O)NC1=NC(=O)/C(=C\c2ccc(Cl)c(Cl)c2)S1`, the displacement was -13.5%.

Turning to `O=C(c1ccc([N+](=O)[O-])cc1)N1CCN(c2nc(-c3ccccc3)c3cc(Cl)ccc3n2)CC1`, the displacement worked out at 17.5%.

As to `O=C(Nc1ccc(-c2nc3ncccc3o2)cc1)c1ccc(-c2cccc(Cl)c2)o1`, the displacement turned out to be 14.3%.

Consider `COc1ccc(C(=O)N2CCN(c3cccc(C)c3C)CC2)c(OC)c1`, for which the displacement came out at -4.4%.

With `CCCOc1cccc(C(=O)Nc2ccc3c4c(cccc24)CC3)c1`, the displacement was 88.7%.

`CCOC(=O)C1=C(O)/C(=C/c2ccc(Cl)cc2)SC1=Nc1ccc(OC)cc1`: the displacement is 3.1%.

Regarding `Cc1cc(Br)cc2c1NC(=O)C21OCCO1`, the displacement came out at -4.3%.

Consider `CC(C)C(=O)Nc1ccc(I)cc1Cl`, for which the displacement worked out at 11.1%.

Regarding `COc1ccc(CN2CCN(C3CCC(c4ccccc4)CC3)CC2)c(OC)c1OC` (configuration not stated), the displacement was -12%.

In the case of `COc1ccc(S(=O)(=O)N(CC(=O)N[C@@H]2CCCC[C@H]2O)c2ccc(C)cc2)cc1OC`, the displacement is 0.1%.

Consider `CSc1ccccc1NC(=O)CSc1nc2ccccc2o1`, for which the displacement was 18.9%.

Regarding `CCC(=O)NC(Nc1ccc(OC)cc1)(C(F)(F)F)C(F)(F)F`, the displacement was -2.7%.

Regarding `Cc1cccc(CN2CCN(Cc3ccncc3)CC2)c1`, the displacement was -1.1%.

With `O=C1CSC(c2cn(-c3ccccc3)nc2-c2ccc(Cl)cc2)N1Cc1ccccc1` (configuration not stated), the displacement was -6.5%.

Consider `C/C(=N/NC(=O)COc1cccc(Cl)c1)c1ccccc1O`, for which the displacement was found to be 9.1%.

Turning to `CCc1nc2ccccc2n1CC(O)COC1CCCCC1` (configuration not stated), the displacement stood at -10.7%.

In the case of `O=C(/C=C/c1ccc(-c2ccc(Cl)cc2Cl)o1)Nc1ccc(N2CCOCC2)cc1`, the displacement was found to be 83%.

Consider `CCOC(=O)C1=C(O)/C(=C\c2ccc(OC)cc2)N=C1C`, for which the displacement is 4.4%.

As for `C=CCOC(=O)C1=C(C)NC(C)=C(C(=O)OCC=C)C1c1ccc(C)o1`, the displacement worked out at 12.2%.

As for `COc1ccc(OC)c(NC(=O)CN(c2ccc(Br)cc2)S(C)(=O)=O)c1`, the displacement was determined as -12.8%.

As to `O=C(O)CSc1nnc2c(n1)[nH]c1ccccc12`, the displacement was determined as 3.1%.

With `Cc1c(Cc2ccccc2)sc(NC(=O)c2ccc([N+](=O)[O-])cc2)c1C(N)=O`, the displacement was 65.7%.

Turning to `COCCNC(=O)Cc1ccc(Br)cc1`, the displacement worked out at 13.1%.

For the compound `O=C1NC(=S)N(c2ccc(Br)cc2)C(=O)/C1=C\c1ccc(-c2ccc([N+](=O)[O-])cc2)o1`, the displacement was 16.2%.

As to `O=C1N=c2ccccc2=C1c1sc(Nc2cccc(Cl)c2Cl)nc1O`, the displacement was 15.8%.

For the compound `COC(=O)C1=C(C)N(c2ccccc2F)C(=O)/C1=C\c1ccccc1F`, the displacement stood at 112%.

Consider `Nc1c(C(=O)c2ccc(Br)cc2)sc2nc(C(F)(F)F)c(C(=O)c3cccs3)cc12`, for which the displacement worked out at 51.1%.

For `COc1cc(/C=C2\SC(=S)NC2=O)ccc1Oc1ccc([N+](=O)[O-])cn1`, the displacement came out at 20.6%.

`COc1ccc(C(=O)/C=C/Nc2ccccc2F)cc1`: the displacement is 5.6%.

Regarding `CCCCc1c(C)nc2ccc(C(=O)O)cc2c1Cl`, the displacement is 1%.

Consider `CC(C)(C)c1cc(/C=N/Nc2nnc3c(n2)[nH]c2ccccc23)cc(C(C)(C)C)c1O`, for which the displacement came out at 4.8%.

As for `CC(=O)NC1=NC(=O)/C(=C\C=Cc2ccccc2)S1`, the displacement worked out at -42.4%.

For `COc1ccccc1OCCn1cc(/C=C2/C(=O)NC(=O)N(c3ccccc3)C2=O)c2ccccc21`, the displacement is 1.6%.

On to `CCn1c2ccccc2c2cc(C=Nc3ccccc3C(=O)Nc3ccccc3)ccc21`, for which the displacement came to -5.9%.

For the compound `COc1c(Cl)ccc(Cl)c1C(=O)Nc1ccc(I)cc1`, the displacement is -9.5%.

Regarding `CCCCS(=O)CC(O)COC(C)C` (configuration not stated), the displacement is -1.5%.

Regarding `CC(C)(C)CC(C)(C)NC(=O)c1ccc2nccnc2c1`, the displacement was found to be 14.3%.

With `Cc1ccc(C(=O)Nn2c(O)c(C3=c4ccccc4=NC3=O)sc2=S)cc1`, the displacement is -18.6%.

Consider `Cc1oc2c(CN3CC4(C)CC3CC(C)(C)C4)c(O)ccc2c(=O)c1-c1nc2ccccc2s1` (configuration not stated), for which the displacement amounted to 11.2%.

With `O=C1NC(=S)N/C1=C\c1ccccc1`, the displacement came to 0.7%.

`C#CCn1cc(/C=C2\C(=O)NC(=O)N(c3ccc(Cl)cc3)C2=O)c2ccccc21`: the displacement was found to be 37.5%.

Consider `O=C(Nc1ccccc1)Nc1nnc(Cc2cccc(Br)c2)s1`, for which the displacement was 1.9%.

As for `OC(CNCc1ccccc1)(c1ccccc1)c1ccc(Cl)cc1` (configuration not stated), the displacement is -9.4%.

Turning to `Cc1ccc(CNS(=O)(=O)c2ccccc2[N+](=O)[O-])cc1`, the displacement was 5.2%.

In the case of `COc1cc(NC(=O)CCCOc2ccccc2)c(OC)cc1Cl`, the displacement amounted to 71.9%.

In the case of `CCOC(=O)c1c(-c2ccccc2)oc2ccc(O)c(CN3CCCC(C)C3)c12` (configuration not stated), the displacement is 11%.

With `Cc1ccc(C)c(NC(=O)/C=C/c2ccc(C)o2)c1`, the displacement came to 10.2%.

In the case of `COc1cc(CN=Cc2c(O)n(-c3ccc(F)cc3)c(=O)[nH]c2=O)cc(OC)c1`, the displacement was 84.7%.

For the compound `CC1CN(CC(O)COc2ccc3ccccc3c2)CC(C)O1` (configuration not stated), the displacement amounted to 0.2%.

In the case of `COc1ccc(-c2csc(/C(C#N)=C/c3sccc3C)n2)cc1OC`, the displacement came to 181%.

Turning to `CCOC(=O)C1=C(N)Oc2c(ccc3ccccc23)C1c1ccc(OC)cc1` (configuration not stated), the displacement came to 108%.

As for `COc1cc(/C=N/NC(=O)/C(=C\C=C\c2ccccc2)NC(=O)c2ccccc2)cc(OC)c1O`, the displacement worked out at -2.3%.

As for `COc1ccc(/C=C2/C=C(c3ccccc3)OC2=O)c(OC)c1`, the displacement was -30%.

With `O=c1[nH]c(=O)n(-c2ccccc2)c(O)c1C(c1cccnc1)c1c(O)n(-c2ccccc2)c(=O)[nH]c1=O`, the displacement is -5%.

For `O=C(O)CSc1nnc(-c2ccco2)n1-c1ccccc1`, the displacement came to 0.4%.

In the case of `CCOC(=O)c1c(NC(=O)c2ccc(Cl)cc2Cl)sc(C(=O)Nc2ccccc2C)c1C`, the displacement was 1.3%.

For the compound `COc1ccc(/C=C2\SC(=S)N(CCC(=O)Nc3ccccc3C)C2=O)cc1OC`, the displacement was 15.4%.

For the compound `O=C(Cn1cc(C=C2C(=O)NC(=S)NC2=O)c2ccccc21)Nc1ccccc1`, the displacement was 130%.

Consider `COCCc1nnc(NC(=O)Cc2ccccc2)s1`, for which the displacement is 1.2%.

With `COc1cc(/C=C/c2cc(C(F)(F)F)[nH]c(=O)n2)cc(OC)c1OC`, the displacement came to 2.7%.

Take `CCN(CC)CCN1C(=O)C(O)=C(C(=O)/C=C/c2ccccc2)C1c1ccc(Br)cc1` (configuration not stated): the displacement was 11.4%.

Take `COc1ccc(C2=C/C(=C/c3ccc(Cl)cc3)C(=O)O2)cc1OC`: the displacement worked out at 105%.

`C/C(=N/NC(=O)c1sc2cc(F)ccc2c1Cl)c1cccs1`: the displacement amounted to 132%.

Turning to `N=C(SC1CC(=O)N(c2cccc3ccccc23)C1=O)N1N=C(c2cccs2)CC1c1ccc(Br)cc1` (configuration not stated), the displacement was found to be 85.7%.

Consider `CC(=O)NC1=NC(=O)/C(=C\c2ccc(N(C)C)cc2)S1`, for which the displacement turned out to be -23.2%.
